Data: PubChem BioAssay (NCATS)
Inconclusive results are not listed. A call without a number means that no potency is given here. Activity calls are given as the source filed them. Calls come from the whole dose curve; as a rule, active = well fitted inhibition curve with a large enough effect; inconclusive = small, poorly fitted or top-dose-only effect; inactive = flat fitted curve, though single readings scatter.

The compounds below were run against Aldehyde dehydrogenase, mitochondrial (Homo sapiens) (UniProt P05091) (assay: qHTS for Inhibitors of the Aldehyde Dehydrogenase Family (ALDH2) Primary screen (AID 2061308; note: nearly all actives have a fitted effect of over 55% in size)). Conditions: ALDH2 enzyme inhibition qHTS, 1536-well; series mostly up to 56 µM.
For C=C(C)C1CCC(C)C12CC(O)C1(C)OC1C2OC(=O)C(N)CCC(=O)O (configuration not stated), the Potency was “inactive”. For CNC12CC3C[C@@](C)(C1)C[C@](C)(C3)C2, the Potency was “inactive”. With CCC(C)C1NC(=O)C2C(C)CCN2C(=O)C(CC(O)CO)OC(=O)CCNC(=O)C(C)N(C)C(=O)C(C(C)C)N(C)C1=O (configuration not stated) the Potency was “inactive”. For C#C[C@]1(OC(C)=O)CC[C@H]2[C@@H]3CCC4=C[C@@H](OC(C)=O)CC[C@@H]4[C@H]3CC[C@@]21C, the Potency was “inactive”. C=C(C(=O)O)C1CCC2(C)CCCC(C)(O)C2C1 (configuration not stated) was tested, and the Potency was “inactive”. For COc1cc(-c2nc(N[C@H](CO)Cc3ccccc3)ccc2C(=O)NCCOc2ccccc2)cc(OC)c1OC, the Potency was “inactive”. In the case of COc1ccc(/C=C/C(=O)O[C@@H]2[C@@H](O)[C@H](C)O[C@@H](O[C@H]3[C@@H]4C=CO[C@@H](O[C@H]5O[C@@H](CO)[C@H](O)[C@@H](O)[C@@H]5O)[C@@H]4[C@@]4(CO)O[C@@H]34)[C@@H]2OC(C)=O)cc1, the Potency is reported as “inactive”.
